About 83,000 compounds went through this panel and 20% of them were active in at least one assay; those are over-represented in the sample as a whole.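 In brief: 96-well plates, 48 h treatment, single concentration, percent growth endpoint.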 Values without a mark were called inactive. Active and inactive are the calls of the source. The calls were made as follows: active = growth percent below 10; inactive = the rest.
Each compound was assayed on NCI-H23 lung (assay: NCI-60 one-dose screen, 48 h (100 = growth as untreated, 0 = no growth, -100 = all killed)). Details: 10 µM unless noted.

`Fc1ccc(C2=NN(c3ccccc3)C(c3sc(N(CCCl)CCCl)nc3Cl)C2)cc1` (stereo not given) was tested. Which growth did it give?
The growth was 85.4%.

How did the growth turn out when `CC[C@H](C)[C@H](NC(=O)Nc1ccccc1)C(=O)N(C)[C@H](C[C@@H](OC(C)=O)c1nc(C(=O)N[C@@H](Cc2ccccc2)C[C@H](C)C(=O)OC)cs1)C(C)C` was run?
The growth was 23.6%.

With `c1ccc(CCN2CCCCC2Cc2ccccc2)cc1` (stereo not given) as the compound, how does the growth read?
Its growth is 86.2%.

With `CC(=O)O[C@H]1CCC2(C)C(=CCC3C2CCC2(C)/C(=N/OC(=O)c4ccc(N(CCCl)CCCl)cc4)CCC32)C1` (stereo not given in full) as the compound, how does the growth read?
Its growth is 45.8%.

With `O=C(N/N=C/c1ccc(N(CCCl)CCCl)cc1)c1cc(=O)[nH]c(=O)[nH]1` as the compound, how does the growth read?
Its growth is 79.7%.

With `O=[As]c1ccc(C(=O)c2ccc(Oc3ccccc3)cc2)cc1` (stereo not given) as the compound, how does the growth read?
The growth was -77.5% (active).

`O=[N+]([O-])c1cc([N+](=O)[O-])c(Cl)c(Cl)c1Cl` was tested. Which growth did it give?
The growth was 43%.

With `Cc1cc(NC(=O)NCCOc2ccc(N3C(N)=NC(N)=NC3(C)C)cc2Cl)ccc1S(=O)(=O)F` as the compound, how does the growth read?
Its growth is 40.2%.

`COc1ccc2c(c1)NC1=C(C(=O)OC1)C2c1cc(OC)c(OC)c(OC)c1` (stereo not given) was tested. Which growth did it give?
Its growth is 16.2%.

For `C=CCc1ccc(OC(=O)Cc2ccccc2)c(OC)c1`, which growth is on record?
Its growth is 93.8%.

Which growth does the source give for `CC(C)(O)/C=C/C(=O)[C@](C)(O)[C@H]1[C@H](O)C[C@@]2(C)[C@@H]3CC=C4[C@@H](C=C(O)C(=O)C4(C)C)[C@]3(C)C(=O)C[C@]12C` here?
The growth was -40.1% (active).

For `C[C@]12CCc3sc(-c4ccc(Cl)cc4)nc3C1=CC[C@@H]1[C@@H]2CC[C@]2(C)C(=O)CC[C@@H]12`, which growth is on record?
Its growth is 71.3%.

For `C=CCC1(CC)C(=O)NC(=S)NC1=O`, which growth is on record?
The growth was 100%.

`NC(Cc1ccc2c(c1)OCO2)c1ccc2c(c1)OCO2` (stereo not given) was tested. Which growth did it give?
Its growth is 105%.

How did the growth turn out when `O=C(CF)N(O)c1ccc(/C=C/c2ccccc2)cc1` was run?
The growth was 60.7%.

`COc1ccc(/C=C(/C(=O)N2CCCC2)c2cc(OC)c(OC)c(OC)c2)cc1N` was tested. Which growth did it give?
Its growth is 41.7%.

For `Nc1nc(N)c(-c2ccc(Cl)c(Cl)c2)c(/C=C/c2ccc(S(=O)(=O)F)cc2)n1`, which growth is on record?
The growth was 106%.

`Nc1c(Br)cc([N+](=O)[O-])cc1[N+](=O)[O-]` was tested. Which growth did it give?
Its growth is 98.4%.

Which growth does the source give for `Oc1ccc(O)c2c1C1(Cl)C(Cl)=C(Cl)C2(Cl)C1(Cl)Cl` here?
Its growth is 59.3%.

`CN(C)P1(N(C)C)=NP(N(C)C)(N(C)C)=NP(N(C)C)(N(C)C)=N1` was tested. Which growth did it give?
The growth was 106%.

`CCCCNCCc1ccccn1` was tested. Which growth did it give?
Its growth is 99.9%.

With `CNC(=O)Oc1cccc(OC)c1` as the compound, how does the growth read?
Its growth is 101%.

For `C=C=[CH][Sn]([c]1ccccc1)([c]1ccccc1)[c]1ccccc1`, which growth is on record?
The growth was -43.3% (active).

`NC(=O)SCC(=O)Nc1ccc([As](=O)(O)O)cc1` was tested. Which growth did it give?
The growth was 86.1%.

For `C[C@]12CC[C@H]3[C@@H](C[C@@H]4N=C(c5ccc(O)cc5)S[C@@]45C[C@H](O)CC[C@]35C)[C@@H]1CC[C@@H]2O`, which growth is on record?
Its growth is 74.7%.

With `CC1(C)N=C(N)N=C(N)N1c1ccc(CCCCc2ccc(S(=O)(=O)F)cc2)cc1` as the compound, how does the growth read?
Its growth is 39.4%.

How did the growth turn out when `Nc1c(Br)cc2c3c(cccc13)-c1ccccc1-2` was run?
The growth was 61.7%.

Which growth does the source give for `COc1cc2c(cc1OC)CN(C)C(C)C2` (stereo not given) here?
Its growth is 101%.

Which growth does the source give for `CC(C)C1c2ccc(O)cc2Oc2nc(N)c(C#N)c(N)c21` (stereo not given) here?
Its growth is 105%.

`c1ccc2nc(OCCN3CC3)ccc2c1` was tested. Which growth did it give?
Its growth is 74.2%.

For `CC1(C)N=C(N)N=C(N)N1c1ccc(CNC(=O)Nc2ccc(S(=O)(=O)F)c(Cl)c2)c(Cl)c1`, which growth is on record?
Its growth is 31.1%.

`c1ccc(-c2ccc3ccccc3[o+]2)cc1` was tested. Which growth did it give?
The growth was 84.4%.

How did the growth turn out when `CSc1ccccc1NP1(=O)OCC(C)([N+](=O)[O-])CO1` (stereo not given) was run?
Its growth is 106%.

How did the growth turn out when `CC1COC(=O)C1` (stereo not given) was run?
Its growth is 104%.

How did the growth turn out when `C[CH2][Pb]([CH2]C)([CH2]C)[O]C(=O)COc1ccccc1` was run?
The growth was -6.75% (active).

Which growth does the source give for `COc1ccc(/C=C\c2cc(OC)c(OC)c(OC)c2)cc1N/C=C\C(=O)c1c[nH]c2ccccc12` here?
Its growth is 26.6%.

`CCCC(C)(C)c1ccc2c(c1)OC(C)(C)[C@@H]1CC=C(C)C[C@@H]21` was tested. Which growth did it give?
Its growth is 96.1%.

How did the growth turn out when `OC1(c2ccc(Cl)cc2Cl)c2ccccc2C2=NCCN21` (stereo not given) was run?
Its growth is 88.5%.

Which growth does the source give for `CC1(CF)NC(=O)NC1=O` (stereo not given) here?
Its growth is 103%.

Which growth does the source give for `O=C(Nc1ccc(S(=O)(=O)F)cc1)Oc1ccccc1` here?
Its growth is 97.8%.

These compounds were tested on NCI-H226 lung in the same assay as above. Details: 10 µM unless noted.

`Fc1ccc(C2=NN(c3ccccc3)C(c3sc(N(CCCl)CCCl)nc3Cl)C2)cc1` (stereo not given) was tested. Which growth did it give?
Its growth is 74.1%.

`CC[C@H](C)[C@H](NC(=O)Nc1ccccc1)C(=O)N(C)[C@H](C[C@@H](OC(C)=O)c1nc(C(=O)N[C@@H](Cc2ccccc2)C[C@H](C)C(=O)OC)cs1)C(C)C` was tested. Which growth did it give?
Its growth is 24.5%.

`c1ccc(CCN2CCCCC2Cc2ccccc2)cc1` (stereo not given) was tested. Which growth did it give?
The growth was 102%.

With `CC(=O)O[C@H]1CCC2(C)C(=CCC3C2CCC2(C)/C(=N/OC(=O)c4ccc(N(CCCl)CCCl)cc4)CCC32)C1` (stereo not given in full) as the compound, how does the growth read?
The growth was 101%.

How did the growth turn out when `O=C(N/N=C/c1ccc(N(CCCl)CCCl)cc1)c1cc(=O)[nH]c(=O)[nH]1` was run?
The growth was 5.48% (active).

For `O=[As]c1ccc(C(=O)c2ccc(Oc3ccccc3)cc2)cc1` (stereo not given), which growth is on record?
The growth was -85.5% (active).

With `O=[N+]([O-])c1cc([N+](=O)[O-])c(Cl)c(Cl)c1Cl` as the compound, how does the growth read?
Its growth is 52.8%.

Which growth does the source give for `Cc1cc(NC(=O)NCCOc2ccc(N3C(N)=NC(N)=NC3(C)C)cc2Cl)ccc1S(=O)(=O)F` here?
Its growth is 91.3%.

With `COc1ccc2c(c1)NC1=C(C(=O)OC1)C2c1cc(OC)c(OC)c(OC)c1` (stereo not given) as the compound, how does the growth read?
Its growth is 49.6%.

For `C=CCc1ccc(OC(=O)Cc2ccccc2)c(OC)c1`, which growth is on record?
Its growth is 95%.

For `CC(C)(O)/C=C/C(=O)[C@](C)(O)[C@H]1[C@H](O)C[C@@]2(C)[C@@H]3CC=C4[C@@H](C=C(O)C(=O)C4(C)C)[C@]3(C)C(=O)C[C@]12C`, which growth is on record?
Its growth is -33.9% (active).

Which growth does the source give for `C[C@]12CCc3sc(-c4ccc(Cl)cc4)nc3C1=CC[C@@H]1[C@@H]2CC[C@]2(C)C(=O)CC[C@@H]12` here?
Its growth is 84.3%.

For `C=CCC1(CC)C(=O)NC(=S)NC1=O`, which growth is on record?
The growth was 104%.

`NC(Cc1ccc2c(c1)OCO2)c1ccc2c(c1)OCO2` (stereo not given) was tested. Which growth did it give?
The growth was 105%.

How did the growth turn out when `O=C(CF)N(O)c1ccc(/C=C/c2ccccc2)cc1` was run?
The growth was -22.9% (active).

`COc1ccc(/C=C(/C(=O)N2CCCC2)c2cc(OC)c(OC)c(OC)c2)cc1N` was tested. Which growth did it give?
Its growth is 75.9%.

For `Nc1nc(N)c(-c2ccc(Cl)c(Cl)c2)c(/C=C/c2ccc(S(=O)(=O)F)cc2)n1`, which growth is on record?
Its growth is 114%.

Which growth does the source give for `Nc1c(Br)cc([N+](=O)[O-])cc1[N+](=O)[O-]` here?
Its growth is 92.9%.

How did the growth turn out when `Oc1ccc(O)c2c1C1(Cl)C(Cl)=C(Cl)C2(Cl)C1(Cl)Cl` was run?
The growth was 59%.

`CN(C)P1(N(C)C)=NP(N(C)C)(N(C)C)=NP(N(C)C)(N(C)C)=N1` was tested. Which growth did it give?
Its growth is 99.5%.

Which growth does the source give for `CCCCNCCc1ccccn1` here?
The growth was 110%.

How did the growth turn out when `CNC(=O)Oc1cccc(OC)c1` was run?
The growth was 102%.

Which growth does the source give for `C=C=[CH][Sn]([c]1ccccc1)([c]1ccccc1)[c]1ccccc1` here?
The growth was -40.4% (active).

With `NC(=O)SCC(=O)Nc1ccc([As](=O)(O)O)cc1` as the compound, how does the growth read?
Its growth is 111%.

`C[C@]12CC[C@H]3[C@@H](C[C@@H]4N=C(c5ccc(O)cc5)S[C@@]45C[C@H](O)CC[C@]35C)[C@@H]1CC[C@@H]2O` was tested. Which growth did it give?
The growth was 110%.

For `CC1(C)N=C(N)N=C(N)N1c1ccc(CCCCc2ccc(S(=O)(=O)F)cc2)cc1`, which growth is on record?
The growth was 36.8%.

Which growth does the source give for `Nc1c(Br)cc2c3c(cccc13)-c1ccccc1-2` here?
The growth was 89.3%.

How did the growth turn out when `COc1cc2c(cc1OC)CN(C)C(C)C2` (stereo not given) was run?
The growth was 96.8%.

How did the growth turn out when `CC(C)C1c2ccc(O)cc2Oc2nc(N)c(C#N)c(N)c21` (stereo not given) was run?
The growth was 93.6%.

`c1ccc2nc(OCCN3CC3)ccc2c1` was tested. Which growth did it give?
The growth was 83.1%.

`CC1(C)N=C(N)N=C(N)N1c1ccc(CNC(=O)Nc2ccc(S(=O)(=O)F)c(Cl)c2)c(Cl)c1` was tested. Which growth did it give?
Its growth is 83.8%.

Which growth does the source give for `c1ccc(-c2ccc3ccccc3[o+]2)cc1` here?
Its growth is 85.4%.

How did the growth turn out when `CSc1ccccc1NP1(=O)OCC(C)([N+](=O)[O-])CO1` (stereo not given) was run?
Its growth is 98.4%.

For `CC1COC(=O)C1` (stereo not given), which growth is on record?
Its growth is 96.7%.

Which growth does the source give for `C[CH2][Pb]([CH2]C)([CH2]C)[O]C(=O)COc1ccccc1` here?
The growth was 23.2%.

With `COc1ccc(/C=C\c2cc(OC)c(OC)c(OC)c2)cc1N/C=C\C(=O)c1c[nH]c2ccccc12` as the compound, how does the growth read?
The growth was -0.606% (active).

With `CCCC(C)(C)c1ccc2c(c1)OC(C)(C)[C@@H]1CC=C(C)C[C@@H]21` as the compound, how does the growth read?
Its growth is 98.3%.

`OC1(c2ccc(Cl)cc2Cl)c2ccccc2C2=NCCN21` (stereo not given) was tested. Which growth did it give?
The growth was 71.3%.

How did the growth turn out when `CC1(CF)NC(=O)NC1=O` (stereo not given) was run?
The growth was 119%.

How did the growth turn out when `O=C(Nc1ccc(S(=O)(=O)F)cc1)Oc1ccccc1` was run?
The growth was 99.5%.
